Measured values: PubChem BioAssay (NCI)
The panel holds about 83,000 compounds, 20% with a hit somewhere; the sample as a whole holds those more often.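 Activity criterion: percent growth below 10, measured after cells in 96-well plates were exposed to a single compound concentration for 48 hours.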 Values without a mark were called inactive. The source made the active and inactive calls.

test system: HCT-116 colon; experiment: NCI-60 one-dose screen, 48 h (100 = growth as untreated, 0 = no growth, -100 = all killed); conditions: 10 µM unless noted
Procedure: Growth inhibition of the HCT-116 human tumor cell line is measured as a screen for anti-cancer activity. Cells are grown in 96 well plates and exposed to the test compound for 48 hours. Compounds are tested at a single concentration, which is 10^-5 M for most compounds. The reported endpoint is percent growth (GI% or GIPRCNT), where numbers from 0 - 100% represent growth inhibition, and numbers from -100% - 0 represent cell death. For example, a value of 40 represents 60% growth inhibition. A value of 0 means no net growth occurred over the course of the experiment. A value of -40 indicates 40% of cells at the beginning of the experiment died by the end of the experiment. A value of -100 means all cells are dead at the end of the experiment.
NCI-60 Human Tumor Cell Lines Screen was performed using the standard one-dose NCI protocol, which is described in more detail at https://dtp.cancer.gov/discovery_development/nci-60/default.htm.
Compounds with GIPRCNT values below 10 were considered active. Activity score was based on GIPRCNT using the following formula: […]
Score is 0 for GIPRCNT values of 100 or above, 50 for GIPRCNT values of 0, and 100 for GIPRCNT values of -100.

SMILES | growth
CCN(CC)c1ccc2nc3c4ccccc4c(=O)cc-3n(-c3ccccc3)c2c1 | -31.7% (active)
Cc1nc2c(-c3cnc(N)nc3)nc(N3CCOCC3)nc2n1C(C)C | 17.2%
CCCCCCCCCC1=NC(C)(C)CN1C(C)(C)CO | 69.3%
CC(=O)[C@@]1(O)[C@H](C)C[C@H]2[C@@H]3C=C(C)C4=Cc5c(cnn5-c5ccccc5)C[C@]4(C)[C@H]3[C@@H](O)C[C@@]21C | 14.4%
Cc1ccc(NC(=O)Cn2nncc2CN2C(=O)CSC2=O)cc1C | 102%
CC(=O)OC1Oc2ccccc2-c2oc3nc(=N)n(C)c-3cc21 (stereo not given) | 100%
CCCCn1c(C)nc2ccc(Nc3nc(Cl)nc4nc[nH]c34)cc21 | 67.7%
O=C(c1ccccc1)N(CCCCl)C(=O)N(CCCCl)C(=O)c1ccccc1 | 90.9%
CCOC(=O)c1ccc(N(CCC(=O)O)C(C)=O)cc1 | 104%
O=c1[nH]c2cc(Cl)c(Cl)cc2o1 | 98.9%
COc1ccc(-c2cnc3ccnn3c2-c2cc(OC)c(OC)c(OC)c2)cc1 | 27.5%
CCN(CC)CCCC(C)Nc1cnc(C(=O)Nc2cccc3ccc(OC)nc23)cn1 (stereo not given) | -36% (active)
Cn1c(=O)c2c3c(oc2c2ccccc21)C(=O)c1ccccc1C3=O | 71.7%
Cn1c(=O)c2[nH]c(Cc3ccc4c(c3)OCO4)nc2n(C)c1=O | 105%
O=C1C2=C(C(=O)c3c(O)ccc(O)c31)N(c1ccc(N3CCOCC3)nc1)Cc1ccccc1O2 | -84.5% (active)
O=C1c2ccccc2C2N1CCC1CCc3ccccc3N12 (stereo not given) | 93.7%
COc1ccc(-c2n[nH]nc2-c2cc(OC)c3c(c2)OCO3)cc1 | 5.38% (active)
COc1cc(/C=C2\C(=O)Nc3ccc(N(C)C)cc32)cc(OC)c1OC | 13.7%
Cc1cc(C)cc(NC(=O)Cn2nncc2CN2C(=O)CSC2=O)c1 | 107%
NCCCOc1cc2ccccc2cc1C(=O)NCCCOc1cc2ccccc2cc1C(=O)Nc1ccc(Cl)cc1O | -85.8% (active)

SMILES | growth
Cc1cccc(C(=O)O)n1 | 99.2%
CC(=O)c1cc(C(=O)c2ccc3c(c2)Sc2ccccc2N3)c2c(C)cccn12 | 6.07% (active)
O=C(/C=C/c1cn(-c2ccccc2)nc1-c1cccc(Nc2ccnc3cc(Cl)ccc23)c1)c1ccc2c(c1)OCO2 | 83.8%
COc1cc2nccc(Oc3ccc(NC(=O)C4(C(=O)Nc5ccc(F)cc5)CC4)cc3)c2cc1O | 52%
O=C1C=CC(=O)N1c1cccc(N2C(=O)C=CC2=O)c1 | 24.7%
ClCc1cccc(CSc2ncnc3c2ncn3Cc2cccc(CCl)c2)c1 | -79.6% (active)
CC1=C(O)C(=O)C(c2c(C)cc(C)c(Br)c2C)=C(O)C1=O | 54.4%
COc1ccc2[nH]cc(/C=C3\C(=O)Nc4ccccc43)c2c1 | 17.9%
CN1CCN(Cc2ccc(NC(=O)c3cncc(C#Cc4ncc5ccccn45)c3)cc2C(F)(F)F)CC1 | -51.5% (active)
O=Cc1ccc2nc(C(Cl)(Cl)Cl)ccc2c1 | 96.7%
COc1cc(CN2CCO[C@H](COc3cccc(F)c3)C2)ccc1Cl | 27.1%
Cc1cc(C)c2c(n1)sc1c(Nc3ccc(O)cc3)ncnc12 | 29.2%
C#CC[C@@H]1C[C@]2(C)[C@H]3CC[C@@H]4[C@H]5C(C(=C)C)CC[C@]5(C(=O)NCCN(CCN)CCN)CC[C@@]4(C)[C@]3(C)CC[C@H]2C(C)(C)[C@H]1OC(C)=O (stereo not given in full) | 2.57% (active)
COc1cccc(CC(C)=C(c2ccc(OCCCN(C)C)cc2)c2ccc(OCCCN(C)C)cc2)c1 | -75.6% (active)
CN1CCN(Cc2ccc(NC(=O)c3ccc(C#N)c(C#Cc4cnc(N)c5ncccc45)c3)cc2C(F)(F)F)CC1 | -10.5% (active)
COc1ccc(-c2[nH]nc(N)c2-c2cc(OC)c(OC)c(OC)c2)cc1 | 6.24% (active)
COC1CC(N)C2OC(c3ccccc3)OCC2O1 (stereo not given) | 102%
Nc1cccc(S(=O)(=O)c2cccc(N)c2)c1 | 112%
CCOP(=O)(O)OP(=O)(O)OCC | 106%
COc1cc2c(cc1OC)C(=O)C(Br)CC2 (stereo not given) | 7.03% (active)
